# Measured values: PubChem BioAssay
# Unmarked numbers belong to inactive results. How the calls were made is not given here.
# Biological target: Pantothenate synthetase (Mycobacterium tuberculosis (strain ATCC 25618 / H37Rv)) (UniProt P9WIL5)
# Experiment: Recombinant Mtb pantothenate synthetase (PanC) inhibitors, coupled enzyme, confirmatory (AID 375);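 further: 0% = full reaction with vehicle and 100% = no enzyme background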
# Settings: coupled enzyme assay; at 10 µM, stronger effect = higher value
# Pantothenate synthetase (Mycobacterium tuberculosis (strain ATCC 25618 / H37Rv)), sequence (P9WIL5 whole entry, looked up): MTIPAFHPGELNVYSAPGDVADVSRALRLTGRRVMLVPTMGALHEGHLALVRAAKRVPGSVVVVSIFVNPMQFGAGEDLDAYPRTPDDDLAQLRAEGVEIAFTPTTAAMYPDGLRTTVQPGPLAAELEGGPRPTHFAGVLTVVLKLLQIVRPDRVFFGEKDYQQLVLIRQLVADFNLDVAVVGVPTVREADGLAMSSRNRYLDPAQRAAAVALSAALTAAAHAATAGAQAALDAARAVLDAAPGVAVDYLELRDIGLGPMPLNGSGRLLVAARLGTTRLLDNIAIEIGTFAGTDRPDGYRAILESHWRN
row,Compound,inhibition
1,CCOC(=O)c1[nH]c(C)c(C(=O)Nc2ccc(Cl)cc2)c1C,0%
2,O=C(NCc1ccc(F)cc1)C1CCN(C(=O)NCc2ccccc2)CC1,0%
3,c1ccc(-n2ncc3c(NCc4cccs4)ncnc32)cc1,0%
4,CC1CCN(CC(O)COC2CCC(C(C)(C)C)CC2)CC1 (centres undefined),0%
5,Cc1[nH]nc2c1C(c1ccc(F)cc1)C1=C(CC(C)(C)CC1=O)N2 (centres undefined),11%
6,CCCCOc1ccccc1NC(=O)c1ccco1,0%
7,CCc1ccc2c(CN(CC)Cc3nc4ccccc4c(=O)[nH]3)cc(=O)oc2c1,0%
8,COc1cccc(-n2c(SC3CCOC3=O)nc3ccccc3c2=O)c1 (centres undefined),2%
9,O=C(Nc1ccc2c(c1)OCO2)C(c1ccccc1)N1CCC2(CC1)OCCO2 (centres undefined),0%
10,CC1Cc2nc(SCC(=O)N3CCCc4ccccc43)n(C)c(=O)c2S1 (centres undefined),1%
11,CCOC(=O)CSc1nnc(-c2ccccc2OC)o1,0%
12,CC(NCc1ccco1)C(=O)N1CCc2ccccc2C1 (centres undefined),5%
13,N#CC1=C(N)Oc2n[nH]c(-c3cccs3)c2C1c1cccs1 (centres undefined),2%
14,O=C1NC(=O)C(c2ccccc2)(c2ccccc2)N1,0%
15,Cc1cc(C)nc(SCc2csc(N)n2)n1,1%
16,CC(Oc1ccc(Br)cc1)C(=O)N1CCc2ccccc21 (centres undefined),0%
17,CCOC(=O)C1CCN(c2c(N3CCCCCC3)c(=O)c2=O)CC1,2%
18,CCC(C)c1ccc(NC(=O)c2cccnc2)cc1 (centres undefined),9%
19,CCCCCCNC(=O)c1c(N)n(/N=C/c2ccco2)c2nc3ccccc3nc12,5%
20,COc1ccc(C(c2nnnn2C2CCCC2)N2CCN(C3CCCC3)CC2)cc1OC (centres undefined),4%
21,CC(=O)c1ccc(N2CCN(C(=O)c3cc(C)on3)CC2)cc1,0%
22,CCOc1ccccc1C1NC(=O)NC(C)=C1C(=O)OC1CCCC1C (centres undefined),2%
23,Cc1ccc(C)n1-c1ccc(-n2cnnn2)cc1,2%
24,CC1=C(C#N)C(c2ccoc2)C(C(=O)OCc2ccccc2)=C(N)S1 (centres undefined),5%
25,CC(Oc1ccccc1)C(=O)NC1CCN(Cc2ccccc2)CC1 (centres undefined),7%
26,CC(C)C12CN3CC(C(C)C)(CN(C1)C3c1ccc3c(c1)OCO3)C2=O (centres undefined),0%

row,Compound,inhibition
1,COc1ccc(Oc2c(C)oc3cc(OC(=O)N4CCOCC4)ccc3c2=O)cc1,3%
2,Cc1cc(/C=c2/sc3nc4ccccc4n3c2=O)c(C)n1-c1ccccn1,1%
3,FC(F)(F)c1cc(-c2ccco2)nc(N2CCOCC2)n1,2%
4,COC(=O)c1ccc2c(=O)n(NC(C)=O)c(=S)[nH]c2c1,0%
5,Cc1cc(C)c2nc(C(F)(F)F)nc(NCCCN3CCCC3=O)c2c1,0%
6,CS(=O)(=O)N(Cc1nc2sc3c(c2c(=O)[nH]1)CCCC3)C1CCCCC1,0%
7,Cc1cc(C(=O)NCCCN2CCN(C3CCCCC3)CC2)n(-c2ccccc2)n1,4%
8,Cc1csc(NC(=O)C2CCCO2)n1 (centres undefined),0%
9,COCCCn1c(=N)c(C(=O)NCC2CCCO2)cc2c(=O)n3cccc(C)c3nc21 (centres undefined),0%
10,O=C(CSC1=NCCS1)NCc1ccco1,0%
11,CC(C)NCC(O)COc1ccc(CCOCC2CC2)cc1 (centres undefined),0%
12,CCN1CCN(Cc2ccc(NC(=O)Nc3ccccc3)cc2)CC1,1%
13,COCCNC(=O)c1snc2ccc(Cl)cc12,0%
14,CC(Oc1ccc(Cl)cc1Cl)c1nc(-c2ccc(NC(=O)c3cccnc3)cc2)no1 (centres undefined),3%
15,CCOC(=O)C1(CC)NC(c2cccc(F)c2)C2C(=O)N(CC)C(=O)C21 (centres undefined),0%
16,COc1ccc(CN(CC(=O)NCC2CCCO2)C(=O)CNS(=O)(=O)c2ccc(C)cc2)cc1 (centres undefined),9%
17,N#CC1=C(SCC(=O)NC2CCCCC2)NC(=O)CC1c1ccco1 (centres undefined),8%
18,CCCCn1c(SCC(=O)NCc2ccccc2)nc2ccc(N3CCOCC3)cc2c1=O,0%
19,Cc1cccc(OCc2nc(C#N)c(NCCN(C)C)o2)c1,1%
20,O=C(CN(C(=O)CCC(=O)Nc1nccs1)c1ccccc1F)NCC1CCCO1 (centres undefined),2%
21,COc1cccc(NC(=O)C2CCCN2C(=O)Nc2cccc(F)c2)c1 (centres undefined),0%
22,Cc1ccc(S(=O)(=O)NCCc2ccncc2)cc1,2%
23,COc1ccc(N2CCN(Cc3nc(-c4ccc(Cl)cc4Cl)no3)CC2)cc1,6%
24,COc1ccc(-c2nc(C)sc2CC(=O)O)cc1,4%
25,COc1ccc(NC(=O)CCc2nc(-c3ccccc3F)no2)cc1,0%
26,NC(=O)c1sc2nc(N3CCCCC3)c3c(c2c1N)CCCC3,0%

row,Compound,inhibition
1,Cc1nnc(SCC(=O)N2c3ccccc3CC2C)s1 (centres undefined),0%
2,CC1CCc2nn(CC(=O)NCCCN3CCOCC3)cc2C1 (centres undefined),0%
3,O=C(NCC1COc2ccccc2O1)C1CCCN(S(=O)(=O)c2cnc[nH]2)C1 (centres undefined),0%
4,COC(=O)c1sc(N)c(C(=O)OC)c1CSc1nc2sc3c(c2c(=O)n1C)CCC3,0%
5,Cc1cc(NC(=O)CCCN2C(=O)c3cccnc3C2=O)no1,0%
6,COc1cc(NS(=O)(=O)c2ccc(N)cc2)nc(OC)n1,0%
7,CCN1CCN(CCCNC(=O)c2cc3sccc3n2CC)CC1,0%
8,O=C(Nc1ccccc1C(=O)N1CCOCC1)C1COc2ccccc2O1 (centres undefined),0%
9,CCOC(=O)c1[nH]c(C)c(C(=O)Nc2ccc(C)cc2C)c1C,1%
10,CCOc1ccc(C(c2nnnn2Cc2ccccc2)N2CCN(C(=O)c3ccco3)CC2)cc1 (centres undefined),2%
11,CCCCOc1ccc(C2C3CN(C(=O)OCC)CC=C3C(C#N)=C(N)C2(C#N)C#N)cc1OC (centres undefined),0%
12,Cc1ccc(N(CC(=O)NCC2CCCO2)S(C)(=O)=O)cc1Cl (centres undefined),0%
13,CCOc1ccccc1N1CCN(C(=O)c2ccncc2)CC1,0%
14,Cc1cccc(CC(=O)Nc2c3c(nn2-c2cccc(Cl)c2)CS(=O)C3)c1 (centres undefined),2%
15,Cc1ccc(OCC(=O)NCCN2CCCC2)cc1,0%
16,O=C(CCn1c(=O)oc2ccccc21)N1CCN(c2ccccc2Cl)CC1,0%
17,CCn1c(=O)cc(SCC(=O)NCCN2CCN(Cc3ccccc3)CC2)c2ccccc21,0%
18,O=C(CN1C(=O)c2ccccc2S1(=O)=O)NCc1ccccn1,0%
19,COc1cc(NS(=O)(=O)c2ccc(N)cc2)ncn1,0%
20,O=C(CSc1nc2ccccc2nc1SCC(=O)N1CCOCC1)N1CCOCC1,0%
21,COc1ccccc1NC(=O)N1c2ccc(F)cc2CCC1C (centres undefined),8%
22,O=C(Nc1ccncc1)c1cc2ccccc2o1,3%
23,CC(=O)N1CCN(C(C)=O)C1c1ccccc1,2%
24,O=C(Nc1ccc(NC(=O)c2ccco2)nc1)c1cccnc1,0%
25,CC(=O)c1ccc(Oc2cc(C)nc(-n3nc(C)cc3C)n2)cc1,4%
26,O=C(Nc1ccc(Br)c2cccnc12)c1ccc(Cn2cc(Cl)cn2)o1,1%

row,Compound,inhibition
1,CCNC(=O)CC(=O)Nc1ccccc1C(=O)O,0%
2,Cc1ccc2cc(C#N)c(N3CCCC3)nc2c1C,4%
3,COc1cccc(CNc2nc3nc(C)c(Cl)c(C)n3n2)c1,12%
4,O=C(NC(C(=O)c1ccccc1)N1CCOCC1)c1cccs1 (centres undefined),0%
5,CCOc1ccc(Cn2nnc(C(=O)Nc3ccc(OC)cc3OC)c2N)cc1,0%
6,CC(=O)Nc1ccccc1-c1nc2ccc(C(=O)N3CCN(c4ccccc4)CC3)cc2[nH]c1=O,7%
7,COc1ccc(C(O)C(CN2CCOCC2)c2ccccc2)cc1F (centres undefined),2%
8,c1ccc(-c2nc3ccccc3nc2-c2ccccn2)nc1,0%
9,O=C(CN1C(=O)c2cccc3cccc1c23)NCC1CCCO1 (centres undefined),5%
10,CCCC(=O)N(c1ccc2oc(=O)sc2c1)S(=O)(=O)c1ccccc1,0%
11,Cc1ccc(NC(=O)C2CCCN(S(=O)(=O)c3cnc[nH]3)C2)c(Br)c1 (centres undefined),0%
12,O=C(Nc1ccc(N2CCCC2)cc1)c1cccc(F)c1,4%
13,Clc1cccc(-c2nn3c(Cn4cnc5ccccc54)nnc3s2)c1,0%
14,O=S(=O)(Nc1cccc2ncccc12)c1cccs1,6%
15,CC(=O)N=c1sc(S(N)(=O)=O)nn1C,0%
16,COc1cccc(-c2noc(-c3cccs3)n2)c1,1%
17,COc1cc(C(=O)Nc2cc(C)ccn2)cc(OC)c1OC,0%
18,Cc1nn(Cc2ccccc2Cl)c(C)c1NC(=O)C1C2CCC(O2)C1C(=O)O (centres undefined),1%
19,COC(=O)CC1SC(=O)NC1=O (centres undefined),0%
20,NC(Cc1ccc(Oc2ccc(O)cc2)cc1)C(=O)O (centres undefined),0%
21,CCC1CCCCN1C(=O)C1CC(c2cc(Cl)c(OC)cc2OC)=NO1 (centres undefined),1%
22,C=CCOC(=O)C1=C(C)NC(=O)NC1c1cn(-c2ccccc2)nc1-c1cccs1 (centres undefined),4%
23,COCCN1C(=O)C(=O)/C(=C(/O)c2ccc(OC(C)C)cc2)C1c1cccnc1 (centres undefined),0%
24,Cc1cc(C)n(Cc2nc3ccccc3n2C)n1,0%
25,CNC(=O)CSc1nnc(-c2cc3c(C)nn(-c4ccccc4)c3s2)n1C,2%
26,O=C(CCN1C(=O)C2C3C=CC(C3)C2C1=O)Nc1c(F)cc(F)cc1Br (centres undefined),0%
